p53 PUMA act = mutant p53 pathway reactivation; activation, % at 9.98 µM; actives 1.5% (n = 28,000); SW480 PUMA-promoter luciferase; AID 624151; in the data active = activation above about 52%; inconclusive = no clear call, values can overlap the other calls
ID4 SMM = binders of human ID4 protein. P47928. small molecule microarray, Flag-ID4 binding, fluorescence F/B. calls only. actives 1.2% (n = 31,000); call rule not given here;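 also: a binder raises fluorescence above local background on the spot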
Target sequence (P47928 whole entry, looked up): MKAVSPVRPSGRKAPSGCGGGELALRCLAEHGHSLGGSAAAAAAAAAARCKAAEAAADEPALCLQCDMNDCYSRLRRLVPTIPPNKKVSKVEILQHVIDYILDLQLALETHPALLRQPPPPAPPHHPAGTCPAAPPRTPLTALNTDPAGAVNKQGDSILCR
Numbers without * were called inactive. Most compounds without a hit are left out; they make up all but 2.3% or so of the library.

What do the screens show for `Cc1ccc(S(=O)(=O)N[C@@H]2CCCN(Cc3ccc(OCCO)cc3)C2)cc1`?
ID4 SMM: active

What do the screens show for `COC(=O)c1ccccc1NC(=O)c1cccc(NC(=O)COc2ccccc2)c1C`?
p53 PUMA act: -3.4; ID4 SMM: inactive

How did CC(=O)Oc1ccc(NC(=O)COc2cccc(C)c2C)c(C(=O)O)c1 do in these assays?
p53 PUMA act: -6.0; ID4 SMM: inactive

How did Cn1c(=O)c2c(ncn2CC(=O)Nc2ccc(Br)cc2F)n(C)c1=O do in these assays?
p53 PUMA act: -8.7; ID4 SMM: inactive

How did COc1ccc(C)cc1S(=O)(=O)NCc1ccncc1 do in these assays?
p53 PUMA act: -16.1; ID4 SMM: inactive

Results for Cc1cc(CNC(=S)Nc2ccc(S(N)(=O)=O)cc2)nn1C ?
p53 PUMA act: -4.8; ID4 SMM: inactive

What do the screens show for `O=C(CSc1nnnn1-c1ccccc1)Nc1cc(Cl)ccc1C(=O)O`?
p53 PUMA act: -6.1; ID4 SMM: inactive

How did COc1cc(OC)c2ccc(=O)oc2c1CC(O)C(C)(C)OC (stereo unspecified) do in these assays?
p53 PUMA act: -1.3; ID4 SMM: inactive

What do the screens show for `NCCCCCCNC(=O)[C@@H]1C[C@@H]2C(=O)N[C@@H](Cc3ccccc3)C(=O)N2[C@@H]1c1ccc(O)cc1`?
ID4 SMM: active

What do the screens show for `CC(=O)c1ccc(NC(=O)CSc2nc(-c3ccccc3)c(C#N)c(=O)[nH]2)cc1`?
p53 PUMA act: 59.0*; ID4 SMM: inactive

What do the screens show for `O=S(=O)(N[C@@H]1CCCN(Cc2ccc(OCCO)cc2)C1)c1ccccc1`?
ID4 SMM: inactive

Results for C=CCOC(=O)[C@@H]1[C@H]2C(=O)O[C@H](c3ccccc3)[C@H](c3ccccc3)N2[C@H](c2ccc(OCCOC(=O)[C@@H]3C[C@@H]4C(=O)N[C@@H](Cc5ccccc5)C(=O)N4[C@@H]3c3ccc(O)cc3)cc2)[C@@]12C(=O)Nc1ccccc12 ?
ID4 SMM: inactive

Results for CCc1c(O)nc(SCC(=O)Nc2ccc(C(C)=O)cc2)[nH]c1=O ?
p53 PUMA act: 11.0; ID4 SMM: active

Results for C[C@H]1CN([C@@H](C)CO)C(=O)c2cc(NC(=O)Cc3cn(C)c4ccccc34)ccc2O[C@H]1CN(C)C(=O)Nc1ccccc1 ?
p53 PUMA act: -6.5; ID4 SMM: active

What do the screens show for `NCCCCCNC(=O)[C@H]1C[C@H]2C(=O)NCC(=O)N2[C@H]1c1cccc(OCCO)c1`?
ID4 SMM: inactive

Results for COc1cccc(NC(=O)CNC(=O)c2ccccc2)c1 ?
p53 PUMA act: 57.4*; ID4 SMM: inactive

Results for Cc1cccc(NC(=O)CSc2nnc(-c3ccco3)n2-c2ccccc2)c1C ?
p53 PUMA act: 8.2; ID4 SMM: inactive

How did CNC[C@@H]1Oc2ccc(NC(=O)Cc3cn(C)c4ccccc34)cc2CC(=O)N([C@H](C)CO)C[C@@H]1C do in these assays?
p53 PUMA act: -15.0; ID4 SMM: inactive

Results for CC(=O)Nc1ccccc1C(=O)OCc1cccc(C(=O)c2ccccc2)c1 ?
p53 PUMA act: 94.2*; ID4 SMM: inactive

Results for COc1ccc(-n2c(SCC(=O)N(c3ccccc3)c3ccccc3)nc3ccccc3c2=O)cc1 ?
p53 PUMA act: 2.1; ID4 SMM: inactive

What do the screens show for `Cc1noc(C)c1S(=O)(=O)N(C)C[C@@H]1OCCCC[C@@H](C)Oc2ccc(NC(=O)CCCN(C)C)cc2C(=O)N([C@H](C)CO)C[C@@H]1C`?
p53 PUMA act: 1.3; ID4 SMM: inactive

What do the screens show for `COC(=O)c1cc(-c2ccccc2)sc1NC(=S)Nc1ccn(C)n1`?
p53 PUMA act: 47.9; ID4 SMM: inactive

Results for Cc1nc2ccccc2n1CC(O)COc1ccccc1Cl (stereo unspecified) ?
p53 PUMA act: -5.8; ID4 SMM: inactive

What do the screens show for `OCC1OC(Oc2cc(O)cc(/C=C/c3ccccc3)c2)C(O)C(O)C1O` (stereo unspecified)?
p53 PUMA act: 41.2; ID4 SMM: inactive

What do the screens show for `CC(C)Cc1nc(SC(C)C(=O)Nc2ccc(Cl)cc2)n[nH]1` (stereo unspecified)?
p53 PUMA act: -43.8; ID4 SMM: inactive

How did CCCN(C)C[C@@H]1Oc2cc(C#CC3CCCCC3)ccc2S(=O)(=O)N([C@@H](C)CO)C[C@H]1C do in these assays?
ID4 SMM: inactive

What do the screens show for `C[C@H](CO)N1C[C@H](C)[C@H](CN(C)C(=O)Nc2ccc(C(F)(F)F)cc2)Oc2c(NC(=O)Nc3cccc4ccccc34)cccc2C1=O`?
p53 PUMA act: -11.7; ID4 SMM: active

How did CC(CNC(=O)c1ccco1)NC(=O)c1ccco1 (stereo unspecified) do in these assays?
p53 PUMA act: -2.4; ID4 SMM: active

What do the screens show for `COc1cc(CO)ccc1OCC(=O)Nc1ccc(C)cc1`?
p53 PUMA act: 47.2; ID4 SMM: inactive

Results for CN(C)CCCCNC(=O)[C@@H]1C[C@@H]2C(=O)NCC(=O)N2[C@@H]1c1ccc(O)cc1 ?
ID4 SMM: inactive

How did C[C@H]1CN([C@@H](C)CO)C(=O)c2cccc(NC(=O)Nc3ccc4c(c3)OCO4)c2O[C@@H]1CN(C)C do in these assays?
p53 PUMA act: 57.8*

Results for Cc1cc(Cl)cc(Br)c1OCCCSc1ncccn1 ?
p53 PUMA act: 131.9*; ID4 SMM: inactive

What do the screens show for `COCCNC(=S)N1CCN(Cc2ccco2)CC1`?
p53 PUMA act: -0.5; ID4 SMM: active

How did CNC[C@@H]1Oc2ccc(NC(=O)Cc3ccccc3)cc2CC(=O)N([C@H](C)CO)C[C@@H]1C do in these assays?
p53 PUMA act: 8.2; ID4 SMM: inactive

Results for CC(=O)C1=C(c2ccccc2)NC(=S)NC1c1cc(Cl)ccc1OCC(=O)O (stereo unspecified) ?
p53 PUMA act: -10.4; ID4 SMM: inactive

How did O=c1n(-c2ccccc2)c(=O)n2n1CC(COc1ccccc1)=C1[C@@H](c3ccccc3)OB(O)C[C@@H]12 do in these assays?
ID4 SMM: inactive

What do the screens show for `COC(=O)CSc1nc(N(C)C)nc(N(C)C)n1`?
p53 PUMA act: 0.2; ID4 SMM: inactive

What do the screens show for `COc1cc(/C=C/c2cc(O)cc(O[C@@H]3O[C@H](CO)[C@@H](O)[C@H](O)[C@H]3O)c2)ccc1O[C@@H]1O[C@H](CO)[C@@H](O)[C@H](O)[C@H]1O`?
p53 PUMA act: 14.7

How did C[C@H]1CN([C@@H](C)CO)C(=O)c2cc(NS(=O)(=O)c3ccc(Cl)cc3)ccc2O[C@H]1CN(C)C(=O)NC1CCCCC1 do in these assays?
p53 PUMA act: -2.8; ID4 SMM: inactive

Results for Cc1noc(C)c1S(=O)(=O)N(C)C[C@H]1Oc2ccc(NC(=O)CCCN(C)C)cc2C(=O)N([C@H](C)CO)C[C@@H]1C ?
p53 PUMA act: 5.3; ID4 SMM: active

Results for Cc1cc(I)cnc1NC(=O)COc1ccc([N+](=O)[O-])cc1 ?
p53 PUMA act: 5.6; ID4 SMM: inactive

How did Cc1ccc(S(=O)(=O)N[C@@H]2CCCN(Cc3cccc(OCCO)c3)C2)cc1 do in these assays?
ID4 SMM: inactive

Results for C[C@H](CO)N1C[C@H](C)[C@H](CN(C)C(=O)c2ccc3c(c2)OCO3)Oc2ncc(/C=C/c3ccccc3)cc2C1=O ?
p53 PUMA act: -2.2; ID4 SMM: inactive

Results for COC(=O)c1ccccc1NC(=O)CNC(=O)c1ccccc1 ?
p53 PUMA act: -9.3; ID4 SMM: inactive

How did Cn1c(SCC(=O)Nc2cc(C(F)(F)F)ccc2Cl)nnc1-c1ccc(Br)cc1 do in these assays?
p53 PUMA act: -4.7; ID4 SMM: inactive

Results for COc1ccc(-c2nn(C)c(=O)c3ccccc23)cc1CNS(=O)(=O)c1ccc(Cl)cc1 ?
p53 PUMA act: 2.4; ID4 SMM: inactive

What do the screens show for `Cc1ccc(NC(=O)COc2ccc(Br)cc2Cl)c([N+](=O)[O-])c1`?
p53 PUMA act: 81.9*; ID4 SMM: inactive

How did CC(=O)Nc1ccccc1NC(=O)COc1ccc(Cl)cc1Cl do in these assays?
p53 PUMA act: 25.8; ID4 SMM: inactive

Results for COc1cc(/C=C/c2cc(O)cc(O)c2)ccc1O[C@@H]1O[C@H](CO)[C@@H](O)[C@H](O)[C@H]1O ?
p53 PUMA act: 65.7*; ID4 SMM: inactive

How did Cc1ccc(NC(=O)COc2ccc(Cl)cc2C)c([N+](=O)[O-])c1 do in these assays?
p53 PUMA act: 63.8*; ID4 SMM: inactive

What do the screens show for `Oc1ccc(CCCc2ccc3c(c2)OCO3)c(O)c1`?
ID4 SMM: inactive

Source: PubChem (Broad Institute)
